VDR inhibitor = inhibitors of human vitamin D receptor; P11473; VDR-SRC2-3 peptide fluorescence polarization, 2 h; Potency, µM, for the others: max response, negative = inhibition, hits mostly inhibitors; actives 0.93% (n = 400,000); AID 504847; note: % is set by controls: 0 for no effect and ±100 for the full control effect
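After 23 nl compound addition and a short centrifugation, plates sat for 2 hours at ambient temperature; polarization of fluorescence then indicated loss of VDR binding to peptide SRC2-3.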
JMJD2A Tudor inh = JMJD2A Tudor domain (human) inhibition. actives 4.4% (n = 390,000). Potency, µM (highest dose often 114 µM), without a hit: at the top dose activity change, negative = inhibition, usual class: inhibitors. AID 504339. AlphaScreen JMJD2A-Tudor / H3K4me3 peptide binding. O75164; note: % is set by controls: 0 for no effect and ±100 for the full control effect; nearly all actives have a fitted effect of over 50% in size
BAZ2B block = BAZ2B (human) inhibition; actives 4.4% (n = 360,000); Q9UIF8; AlphaScreen BAZ2B-H3K14Ac peptide displacement; AID 504333; Potency, µM (doses to about 114 µM), for inactives: at the top dose activity change, negative = inhibition, most hits filed as inhibitors; note: % is set by controls: 0 for no effect and ±100 for the full control effect; nearly all actives have a fitted effect of over 60% in size
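Complex of BAZ2B and biotin-H3K14Ac (50 nM apiece) forms over 30 min at RT, then faces library compounds up to 110 uM for another 30 min; AlphaScreen beads added, 20 min dark incubation, luminescence read.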
L3MBTL1 inh = inhibitors of human L3MBTL1. Q9Y468. AlphaScreen L3MBTL1–H3K9me1 peptide binding. Potency, µM (series often up to 57.1 µM), without a hit: at the highest dose activity, negative = inhibition, usual class: inhibitors. actives 0.66% (n = 230,000). AID 485360; note: % is set by controls: 0 for no effect and ±100 for the full control effect; nearly all actives have a fitted effect of over 60% in size
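L3MBTL1 50 nM + b-AHA-H3(1-15)K9me1 75 nM, 30 min RT; compound added, 30 min RT; streptavidin donor/Ni-chelate acceptor beads 10 ug/mL each final, 30 min RT dark; AlphaScreen read.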
HP1b binding inh = inhibitors of HP1-beta chromodomain binding to methylated histone tails | P83916 | AID 540317 | actives 0.56% (n = 390,000) | AlphaScreen HP1-beta / biotin-H3K9me3 peptide binding | Potency, µM (titrated, usually from 114 µM), inactives show at the highest dose activity change, negative = inhibition, actives largely listed as inhibitors; note: nearly all actives have a fitted effect of over 70% in size
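Compound inhibition of the preformed complex between 50 nM HP1-beta and 50 nM biotinylated H3K9me3 peptide was read by AlphaScreen. Buffer was PBS pH 7.4 with 0.01% Tween-20. Incubations ran 30 min at room temperature, with 10 ug/mL donor/acceptor beads.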
PLK1 PBD block = blocks phosphopeptide binding to human PLK1 polo-box domain; actives 2.8% (n = 360,000); Potency, µM, without a hit: max response, negative = inhibition, hits mostly inhibitors; Plk1 PBD binding of FITC phosphopeptide, fluorescence polarization; note: series mostly up to about 57 µM; % is set by controls: 0 for no effect and ±100 for the full control effect; nearly all actives have a fitted effect of over 65% in size
Starred values were filed as active, the others as inactive; ? = inconclusive; · = not tested or not shown; [ ] = another dose, or the depositor's remark. Only some compounds are listed: those with a hit (about 6.9% of all), similar ones and a draw of the others. Calls come from the whole dose curve; as a rule, active = well fitted curve in the direction sought with a large enough effect; inconclusive = small, poorly fitted or top-dose-only effect, or another doubt; inactive = no such curve, though single readings can be large; an effect the other way counts as inactive or inconclusive. Potency is the fitted concentration of half-maximal effect.

SMILES | VDR inhibitor | JMJD2A Tudor inh | BAZ2B block | L3MBTL1 inh | HP1b binding inh | PLK1 PBD block
C=CC1C(N2CCOCC2)C(C)(C)S1(=O)=O (stereo not drawn) | -6% | -15%[11.4 µM] | 13% | 2% | -6% | 9.5µM*
O=C(NCC(F)(F)F)c1ccc(S(=O)(=O)N2CCN(C(=O)C3CCCO3)CC2)cc1 (stereo not drawn) | -21% | 3% | -5% | 2% | 36% | -3%
COc1ccccc1NC(=O)N(C)C[C@@H]1OCc2cnnn2CCCC(=O)N([C@H](C)CO)C[C@@H]1C | · | · | · | · | · | -5%
CN(CCOc1ccc(Cl)c(Cl)c1)Cc1ccccc1 | -25% | 20µM* | ? | 11% | -23% | -4%
Cn1c(=O)c2c(ncn2CC(=O)N/N=C/C=C/c2ccccc2)n(C)c1=O | -12% | 40µM* | -1% | 0% | 16% | 5%
O=C(C1CCN(S(=O)(=O)c2ccc(F)cc2)CC1)N1CCCC(C(F)(F)F)C1 (stereo not drawn) | -10% | -11% | 13% | 3% | 13% | -7%
CCOC(=O)c1c(NC(=O)COC(=O)c2ccc(Cl)nc2)sc(C)c1C | · | · | · | · | · | -6%
Cc1cccc(N2CCN(C(=S)c3ccc4c(c3)OCO4)CC2)c1 | 79µM* | ? | · | · | ? | 11µM*
Cc1c(Cl)cccc1NC(=O)CCS(=O)(=O)c1ccc(Br)s1 | -16% | -20% | -13% | · | 6% | ·
COc1cc(C)c(CN2CCN(CC(=O)Nc3ccccc3C(=O)NC3CC3)CC2)cc1OC | 2% | -13% | -5% | 3% | 18% | 0%
COc1ccc(CN(C)CCc2ccccn2)cc1OC | -4% | 35µM* | 32µM* | -27% | -46% | -4%
CC(C)CC(NC(=O)C(COCc1ccccc1)NC(=O)OC(C)(C)C)C(=O)NN (stereo not drawn) | -22% | -27% | 4% | · | 26% | 27µM*
Cc1ccc(S(=O)(=O)N2Cc3ccccc3CC2C(=O)Nc2ccc3c(c2)OCO3)cc1 (stereo not drawn) | 8% | 79µM* | ? | · | ? | -16%
COc1ccc(S(=O)(=O)N2CCOC2CNC(=O)C(=O)NCCCn2ccnc2)cc1OC (stereo not drawn) | 3% | -21% | 22µM* | -29% | 63% | 1%
COc1ccc(NC(=O)c2c(NCc3ccc(N(C)C)cc3)sc3c2CCC3)cc1 | -6% | 56µM* | 32µM* | · | ? | ·
C/C(N)=C(/C#N)C(=O)CSc1nc2ccccc2[nH]1 | -3% | 79µM* | ? | · | ? | -9%
CC/C(=C/c1sc2ccccc2[n+]1CC)SC | -19% | 25µM* | ? | -3% | 31% | -9%
CCOC(=O)C1CCCN(Cc2nc(N)nc(Nc3ccccc3OC)n2)C1 (stereo not drawn) | -5% | 56µM* | ? | -2% | 38% | -7%
CC(C)CC(NC(N)=O)C(=O)NCCc1ccc(Cl)cc1 (stereo not drawn) | -11% | 7%[57.1 µM] | -1% | · | 34% | -3%
CCc1ccc(NC(=O)N2CCN(Cc3nc4ccc(C)cc4o3)CC2)cc1 | 0% | -20% | -11% | · | -8% | ·
COc1ccc(C(=O)NNC(=O)CCC(=O)NNC(=O)c2ccc(OC)cc2)cc1 | 3% | -18% | 50µM* | · | 37% | -19%
Cc1nn(-c2cccc(Cl)c2)c2nc(-c3ccco3)cc(C(=O)O)c12 | -12% | -27% | ? | · | 11% | 6%
CCOC(=O)C1(Cc2cccc(OC)c2)CCN(C2CCOCC2)CC1 | -4% | -16% | 50µM* | -18% | -13% | -3%
Cc1cc(/C=N/NC(=O)C(=O)NCc2ccccn2)c(C)n1-c1cccc(Br)c1 | 11% | ? | 50µM* | -27% | 6% | 0%
CCOC(=O)c1ccc2c(c1)N(CC)C(=O)c1ccccc1S2 | 3% | -3% | -7% | · | 24% | -1%
SMILES | VDR inhibitor | JMJD2A Tudor inh | BAZ2B block | L3MBTL1 inh | HP1b binding inh | PLK1 PBD block
Oc1ccc(O)c(-c2cnns2)c1 | 2% | 3.2µM* | -7% | 0% | 8.9µM* | ?
CCOc1ccc(/C=N/NC(=O)C2(O)c3ccccc3-c3ccccc32)cc1 | -24% | 89µM* | 0% | 6% | 4% | ?
Clc1ccccc1-c1ncc2ccccn12 | 0% | 18µM* | 56µM* | -16% | ? | -11%
O=c1oc2ccc(Br)cc2cc1-c1nc2c(s1)CCc1ccccc1-2 | -19% | 18%[57.1 µM] | · | · | 29%[57 µM] | ·
COC(=O)c1ccc([C@H]2Nc3ccc(S(=O)(=O)Nc4cccc(C)c4)cc3[C@H]3C=CC[C@H]32)cc1 | -12% | 35µM* | 40µM* | · | -14% | ·
Cc1noc(/C=C/c2ccccc2F)c1S(=O)(=O)N1CCC(C(=O)Nc2ccc(C#N)cc2)CC1 | 1% | -14% | -4% | · | 20%[57 µM] | ·
CCc1nnc(NC(=O)c2nc(SCc3ccc(F)cc3)ncc2Cl)s1 | 15% | -14% | -22% | · | 28% | ·
CC1CCCCC1NC(=O)c1ccc(CSc2nc3ccncc3[nH]2)cc1 (stereo not drawn) | -8% | -20% | 0% | 2% | 33% | -6%
Cc1c(-c2cc[n+]([O-])cc2)oc2ccc(Br)cc2c1=O | · | · | -20% | -6% | · | ·
Cc1cc(OCCCSc2nc(-c3ccc(C(C)(C)C)cc3)nc3cc(=O)[nH]n23)ccc1Cl | 10% | 32µM* | 28µM* | · | ? | ·
COc1ccc(OC)c(CNc2ccc([N+](=O)[O-])cc2C)c1 | 12% | 28µM* | ? | · | ? | -17%
ClCc1ncc(-c2ccc(Cl)cc2)o1 | -2% | 2% | -21% | 14% | 41% | 0%
Cc1ccc(S(=O)(=O)N2[C@@H](c3ccccc3)C(C(=O)O)=CC[C@H]2c2ccc(C(C)C)cc2)cc1 | -25% | -22% | -27% | 7% | 26% | ?
CCn1c(CN2CCN(c3ccc(Cl)cc3)CC2)nc2ccccc21 | 18% | ? | ? | -10% | 14% | 0%
CCC(Sc1nnc2c3ccccc3n(C)c2n1)C(=O)Nc1nnc(C(C)C)s1 (stereo not drawn) | -10% | -3% | 2% | · | 24% | ·
Fc1ccc(CNc2ccc(N3CCN(Cc4ccccc4)CC3)cc2)cc1 | -2% | 20µM* | 10µM* | 22µM* | 22µM* | -17%
COc1ccc(-c2csc(NCc3ccco3)n2)cc1 | -6% | 79µM* | 50µM* | -3% | ? | -11%
CC1CCN(C(=O)CSc2nncn2-c2ccccn2)CC1 | ? | 1% | 9% | 3% | -19% | 27µM*
O=C(Nc1ccccc1F)c1cnccn1 | -8% | 5% | 5% | · | 14% | -1%
CC(CNC(=O)c1cnn(-c2ccc(F)cc2)c1-n1cccc1)c1ccccc1 (stereo not drawn) | -2% | -17% | 0% | · | 42% | ·
Cc1ccnc(N=O)c1 | -23% | 20µM* | · | 4% | ? | 11µM*

Source: PubChem BioAssay
